Compounds without any hit were thinned out: in the full panel of roughly 83,000, 20% have a hit.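 Cells were grown in 96-well plates and exposed to the test compound at a single concentration for 48 hours; results are reported as percent growth, with values below 10 considered active.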 Unmarked numbers belong to inactive results. Calls of active or inactive are those of the source.
What was measured:
Assay in all cases: NCI-60 one-dose screen, 48 h (100 = growth as untreated, 0 = no growth, -100 = all killed)
Details in all cases: 10 µM unless noted
NCI-H23 lung = test system: NCI-H23 lung
NCI-H226 lung = test system: NCI-H226 lung
NCI-H322M lung = test system: NCI-H322M lung
HOP-62 NSCLC = test system: HOP-62 NSCLC
NCI-H460 lung = test system: NCI-H460 lung
HOP-92 NSCLC = test system: HOP-92 NSCLC
NCI-H522 lung = test system: NCI-H522 lung
A549/ATCC NSCLC = test system: A549/ATCC NSCLC
786-0 renal = test system: 786-0 renal
COLO 205 colon = test system: COLO 205 colon

Compound | growth (NCI-H23 lung) | growth (NCI-H226 lung) | growth (NCI-H322M lung) | growth (HOP-62 NSCLC) | growth (NCI-H460 lung) | growth (HOP-92 NSCLC) | growth (NCI-H522 lung) | growth (A549/ATCC NSCLC) | growth (786-0 renal) | growth (COLO 205 colon)
COc1ccc(Cl)c([N+](=O)[O-])c1 | 98.5% | 101% | 98.8% | 93.4% | 108% | 98% | 95.7% | 99.6% | 99.2% | 116%
c1ccc2c3c([nH]c2c1)C(c1ccc(C2NCCc4c2[nH]c2ccccc42)cc1)NCC3 (stereo not given) | 72.4% | 77.1% | -1.54% (active) | -70.3% (active) | -71.6% (active) | 20.8% | -72.4% (active) | -85.1% (active) | -68.1% (active) | -81.5% (active)
COc1cc(C(=O)Nc2cc(OC)c3ccn(C)c3c2)cc2c1C[C@]1(C)CC[C@@H](O)C(C)(C)[C@H]1O2 | 30.3% | 76.7% | 57.3% | 11.7% | 14% | 8.71% (active) | -3.97% (active) | 24.1% | 0.587% (active) | 3.69% (active)
COc1cc2c(cc1OCCCOc1cc3c(cc1OC)C(=O)N1CC(F)(F)C[C@H]1C=N3)N=C[C@@H]1CC(F)(F)CN1C2=O | 5.01% (active) | -20.1% (active) | 29% | 11.1% | 7.32% (active) | -35.4% (active) | -26.4% (active) | 36.1% | -22.8% (active) | 3.85% (active)
CC1(C)Cc2c(Br)c(Br)c(Br)c(OCC(O)CN3CCOCC3)c2O1 (stereo not given) | 93.9% | 109% | 72.4% | 97.3% | 93.8% | -38.2% (active) | -84.2% (active) | 86.7% | 79.2% | 116%
CC(=O)c1cc2c(N)c(C(=O)Nc3ccccn3)sc2nc1C | 87.3% | 86.8% | 73.6% | 88.3% | 45.6% | 75.2% | 77% | 48.7% | 88.2% | 40.6%
CCOC(=O)C1CCN(S(=O)(=O)/N=C2/NC(=O)NC2=C(Cl)Cl)CC1 | 16.7% | 118% | 31.1% | 20.2% | 7.43% (active) | -73.9% (active) | -69.4% (active) | 21% | 3.63% (active) | -69.6% (active)
O=C1C(Cl)=C(NCCCN(CCCNC2=C(Cl)C(=O)c3ccccc3C2=O)C2=C(Cl)C(=O)c3ccccc3C2=O)C(=O)c2ccccc21 | -13.5% (active) | 88.1% | 61.5% | 102% | 39.2% | 87.9% | 73.8% | 45.6% | 90.5% | -13.8% (active)
CCCNc1nc(C)[nH]c(=O)c1S | 102% | 122% | 85.3% | 119% | 111% | -2.9% (active) | 91% | 110% | 110% | 115%
OCCNc1nc(NCCO)nc(Nc2ccc(C3=NN(c4cc(Cl)cc(Cl)c4)C(c4ccc(C(F)(F)F)cc4)C3)cc2)n1 (stereo not given) | 56.6% | 80.2% | 49.1% | 32.5% | 14.8% | 65.8% | 61.2% | 32.9% | 2.27% (active) | 25.3%
O=S(=O)(Nc1nccs1)c1ccc(Nc2nc(-c3ccncc3)cs2)cc1 | 108% | 102% | 126% | 93.8% | 99.3% | 96.9% | 97.6% | 104% | 97.8% | 93.2%
O=C1NN(c2ccccc2)C(c2ccc3c(c2)OCO3)N2CCC[C@@H]12 (stereo not given in full) | 88.2% | 105% | 88.3% | 91.4% | 106% | 107% | 70.1% | 97.9% | 98.2% | 104%
CCN1CCN(Cc2ccc(NC(=O)c3cccc(C#Cc4cccc5[nH]nc(N)c45)c3)cc2C(F)(F)F)CC1 | -42.9% (active) | 16.6% | -49.6% (active) | -76.4% (active) | -72.2% (active) | -62.7% (active) | -84.7% (active) | -91.2% (active) | -81.6% (active) | -76.2% (active)
CCCCn1c(=O)c(/C=C/C(=O)/C=C/c2ccc(O)c(OC)c2)cc2ccc(Cl)cc21 | 27.7% | -18.4% (active) | 50.6% | 59.6% | 14.5% | 77.3% | -4.4% (active) | 26.4% | -0.448% (active) | 29.7%
CSc1nc(-c2ccco2)c2c(N)[nH]nc2n1 | 97.7% | 102% | 97.8% | 84.6% | 97.6% | 109% | 79.4% | 100% | 93.4% | 123%
Cc1ccc(-c2nc(C#N)c(S(=O)(=O)N(C)CCO)o2)cc1 | 80.3% | 124% | 93.3% | 97.7% | 89.3% | 88.9% | 17.5% | 99% | 79.6% | 44.3%
COc1ccc2oc(=O)cc(-c3c(C#N)c(N)n4nc(N)c(C#N)c4c3C#N)c2c1 | 102% | 95.4% | 96.8% | 90.9% | 101% | 97.3% | 80.1% | 95% | 103% | 108%
COc1cc(-c2csc(NC(=O)Nc3ccc(C(F)(F)F)cc3)n2)cc(OC)c1OC | 2.62% (active) | 0.0527% (active) | 33.5% | 9.05% (active) | 4.98% (active) | -24.5% (active) | -25% (active) | 5.16% (active) | -10% (active) | -44.4% (active)
COc1ccc2nc(-c3ccc(Cl)cc3)cc(-c3nnc(SCC(=O)Nc4ccc(/C(C)=N\O)cc4)o3)c2c1 | 2.74% (active) | 22.8% | 57.4% | 60% | -31.2% (active) | 19.1% | 9.31% (active) | -9.66% (active) | 25.9% | 56.1%
O=c1cc(/C=N\Nc2nc(-c3ccc(Cl)cc3Cl)cs2)c2cc(Cl)ccc2o1 | 85.3% | 87.9% | 95.3% | 80.3% | 96.1% | 82.2% | 88.6% | 88.3% | 96.9% | 107%
CCn1cc(C(=O)O)c(=O)c2cc(F)c(N3CCN(CC(=O)Nc4ccc(/C(C)=N/OC)cc4)CC3)cc21 | 90.6% | 97.9% | 80.2% | 88.8% | 104% | 84.8% | 84.8% | 95.8% | 91.7% | 102%
COc1ccc2c(c1)Oc1nc(N)c(C#N)c(N)c1C2Sc1ccc(SC)cc1 (stereo not given) | 44.1% | 75.6% | 77.4% | 100% | 58% | 18.4% | -81.5% (active) | 85.7% | 8.66% (active) | -3.1% (active)
